# For some of these results: Measured potencies and affinities stand elsewhere.
# How the values were obtained:
# Set-up in all cases: scale not given: direction of the effect not stated beside the values
# [1] = target: Protein translocase subunit SecA (Escherichia coli (strain K12)) (UniProt P10408); test: Assay to Identify E. coli SecA ATPase Inhibitors; type: functional; conditions: 30 µM
# [2] = target: T1, Ubiquitin-activating enzyme e1, putative (Leishmania donovani (strain BPK282A1)) (UniProt E9BSI1); test: Leishmania donovani Ubiquitin Activating Enzyme (LdE1); type: functional; conditions: 30 µM
# T1 sequence (whole entry): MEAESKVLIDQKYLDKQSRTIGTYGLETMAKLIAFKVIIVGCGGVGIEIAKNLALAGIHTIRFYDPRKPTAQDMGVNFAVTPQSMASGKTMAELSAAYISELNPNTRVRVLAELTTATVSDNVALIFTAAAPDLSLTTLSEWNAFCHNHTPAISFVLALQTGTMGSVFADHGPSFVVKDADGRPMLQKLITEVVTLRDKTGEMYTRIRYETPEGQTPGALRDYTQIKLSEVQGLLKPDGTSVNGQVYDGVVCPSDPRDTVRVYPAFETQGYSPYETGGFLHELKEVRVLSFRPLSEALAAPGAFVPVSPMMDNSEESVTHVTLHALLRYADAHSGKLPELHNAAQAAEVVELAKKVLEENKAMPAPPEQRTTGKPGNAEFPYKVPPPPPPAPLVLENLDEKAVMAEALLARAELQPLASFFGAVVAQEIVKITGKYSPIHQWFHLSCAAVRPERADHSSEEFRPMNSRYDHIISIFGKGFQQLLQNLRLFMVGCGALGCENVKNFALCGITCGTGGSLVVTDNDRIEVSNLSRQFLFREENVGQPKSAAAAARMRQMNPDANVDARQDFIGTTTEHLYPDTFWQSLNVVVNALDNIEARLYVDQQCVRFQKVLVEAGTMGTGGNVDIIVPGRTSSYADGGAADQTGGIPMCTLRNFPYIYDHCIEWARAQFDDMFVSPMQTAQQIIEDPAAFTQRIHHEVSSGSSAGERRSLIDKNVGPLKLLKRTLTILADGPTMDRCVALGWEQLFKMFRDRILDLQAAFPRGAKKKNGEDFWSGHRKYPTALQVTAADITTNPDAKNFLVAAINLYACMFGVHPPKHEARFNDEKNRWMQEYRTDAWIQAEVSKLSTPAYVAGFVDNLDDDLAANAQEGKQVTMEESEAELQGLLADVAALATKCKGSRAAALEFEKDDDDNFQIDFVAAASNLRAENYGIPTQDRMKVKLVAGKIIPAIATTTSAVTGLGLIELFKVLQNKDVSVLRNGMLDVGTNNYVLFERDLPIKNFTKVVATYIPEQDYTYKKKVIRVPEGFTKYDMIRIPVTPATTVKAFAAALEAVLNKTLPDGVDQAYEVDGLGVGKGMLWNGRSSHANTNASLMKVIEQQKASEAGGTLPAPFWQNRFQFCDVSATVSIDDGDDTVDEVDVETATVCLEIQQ
# [3] = target: AMP-activated protein kinase, AMPK (Homo sapiens) (UniProt P54646+O43741+P54619+Q9UGJ0+Q9Y478+Q13131+Q9UGI9); test: AMP-dependent Kinase enzyme assay. An in vitro enzyme assay that detects ADP turnover that is directly proportional to AMPK activity. This uses naive AMPK that is activated during the assay with MK-8722; type: functional; conditions: 30 µM
# [4] = target: Sialic acid-binding Ig-like lectin 9 (Homo sapiens) (UniProt Q9Y336); test: Hs-Siglec9 ALPHAscreen SOP 20170721; conditions: 10 µM
# Chain of Sialic acid-binding Ig-like lectin 9 (Homo sapiens) (Q9Y336 whole entry): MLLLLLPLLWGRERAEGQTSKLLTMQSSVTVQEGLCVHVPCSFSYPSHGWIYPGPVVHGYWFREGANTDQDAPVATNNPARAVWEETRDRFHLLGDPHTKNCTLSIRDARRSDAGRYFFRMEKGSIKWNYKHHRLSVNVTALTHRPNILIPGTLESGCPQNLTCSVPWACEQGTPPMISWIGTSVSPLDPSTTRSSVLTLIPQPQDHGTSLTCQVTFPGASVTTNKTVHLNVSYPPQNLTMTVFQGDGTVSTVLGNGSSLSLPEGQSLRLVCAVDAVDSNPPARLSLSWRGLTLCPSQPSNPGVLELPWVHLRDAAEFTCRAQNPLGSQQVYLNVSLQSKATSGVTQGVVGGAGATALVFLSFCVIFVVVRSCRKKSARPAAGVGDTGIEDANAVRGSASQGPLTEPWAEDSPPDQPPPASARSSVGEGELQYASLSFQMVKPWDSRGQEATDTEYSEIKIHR
# [5] = tested on: Trypanosoma cruzi; test: Trypanosoma cruzi phosphomannomutase and mannose-1-phosphate guanylyltransferase assay; type: functional; conditions: 10 µM
# [6] = target: T2, Arginase-2, mitochondrial (Homo sapiens) (UniProt P78540); test: in vitro enzyme assay to detect the production of urea directly proportional to the activity of Arginase II; type: functional; conditions: 33.3 µM; note: in the data most compounds retested in dose-response had high values
# T2 sequence (whole entry): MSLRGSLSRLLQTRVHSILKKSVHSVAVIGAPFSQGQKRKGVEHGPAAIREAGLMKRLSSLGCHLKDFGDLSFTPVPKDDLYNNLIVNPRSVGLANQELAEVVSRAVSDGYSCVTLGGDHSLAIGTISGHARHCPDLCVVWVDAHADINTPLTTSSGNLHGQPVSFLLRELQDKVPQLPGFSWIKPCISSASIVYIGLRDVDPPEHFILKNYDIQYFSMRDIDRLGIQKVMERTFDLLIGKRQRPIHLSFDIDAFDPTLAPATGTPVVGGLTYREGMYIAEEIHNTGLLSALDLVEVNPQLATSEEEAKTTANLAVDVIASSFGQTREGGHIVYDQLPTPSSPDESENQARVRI
# [7] = target: T3, Proteasome subunit beta (Trypanosoma cruzi) (UniProt O96673); test: Trypanosoma cruzi proteasome chymotrypsin-like activity (TcProtChymo) assay.; note: in the data most compounds retested in dose-response had high values; type: functional; conditions: 9.37 µM
# T3 sequence (whole entry): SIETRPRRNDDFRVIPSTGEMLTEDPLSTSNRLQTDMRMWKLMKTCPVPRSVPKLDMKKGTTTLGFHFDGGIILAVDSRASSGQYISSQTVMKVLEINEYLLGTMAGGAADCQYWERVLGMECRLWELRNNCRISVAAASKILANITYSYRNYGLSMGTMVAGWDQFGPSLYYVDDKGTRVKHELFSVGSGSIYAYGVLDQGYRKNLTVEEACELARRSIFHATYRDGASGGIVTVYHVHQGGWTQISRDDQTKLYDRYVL
# [8] = species on record: Homo sapiens; test: To identify inhibition of the IFN signalling (Jak-Stat) pathway via expression of an eGFP reporter gene under the control of an IFN-stimulated response element (ISRE) containing MxA promoter.; type: functional; conditions: 30 µM
# [9] = target: T4, Tyrosyl-tRNA synthetase, putative (Trypanosoma cruzi (strain CL Brener)) (UniProt Q4DSP6); test: Trypanosoma cruzi tyrosyl tRNA synthetase (TcYRS) _High Tyrosine SOP; type: functional; conditions: 30 µM; note: in the data most compounds retested in dose-response had high values
# T4 sequence (whole entry): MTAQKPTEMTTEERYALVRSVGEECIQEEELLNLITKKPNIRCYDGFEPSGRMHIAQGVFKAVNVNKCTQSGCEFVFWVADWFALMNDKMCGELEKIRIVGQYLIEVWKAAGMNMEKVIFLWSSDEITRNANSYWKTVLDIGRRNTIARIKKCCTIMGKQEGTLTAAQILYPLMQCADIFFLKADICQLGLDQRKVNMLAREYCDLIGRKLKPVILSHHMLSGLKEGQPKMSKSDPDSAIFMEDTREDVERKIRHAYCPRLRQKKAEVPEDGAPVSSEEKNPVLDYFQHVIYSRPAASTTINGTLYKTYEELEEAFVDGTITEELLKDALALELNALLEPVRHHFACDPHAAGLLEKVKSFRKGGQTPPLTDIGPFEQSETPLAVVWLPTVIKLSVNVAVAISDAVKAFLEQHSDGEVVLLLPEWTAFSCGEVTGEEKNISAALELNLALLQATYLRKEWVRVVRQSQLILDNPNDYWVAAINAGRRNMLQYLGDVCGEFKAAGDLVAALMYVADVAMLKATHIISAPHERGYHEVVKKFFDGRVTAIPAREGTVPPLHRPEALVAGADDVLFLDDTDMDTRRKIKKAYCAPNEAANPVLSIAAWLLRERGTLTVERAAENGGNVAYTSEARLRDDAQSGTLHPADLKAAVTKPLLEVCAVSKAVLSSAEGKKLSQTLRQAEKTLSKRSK
# [10] = target: T4, Tyrosyl-tRNA synthetase, putative (Trypanosoma cruzi (strain CL Brener)); test: Trypanosoma cruzi tyrosyl tRNA synthetase (TcYRS) SOP; type: functional; conditions: 30 µM
# [11] = target: Chromo domain-containing protein 1 (Saccharomyces cerevisiae (strain ATCC 204508 / S288c) (Baker's yeast)) (UniProt P32657); test: ScCHD-1 Enzyme Inhibition Assay; type: functional; conditions: 30 µM; note: in the data most compounds retested in dose-response had high values
# Chain of Chromo domain-containing protein 1 (Saccharomyces cerevisiae (strain ATCC 204508 / S288c) (Baker's yeast)) (P32657 whole entry, the tested form may be a part): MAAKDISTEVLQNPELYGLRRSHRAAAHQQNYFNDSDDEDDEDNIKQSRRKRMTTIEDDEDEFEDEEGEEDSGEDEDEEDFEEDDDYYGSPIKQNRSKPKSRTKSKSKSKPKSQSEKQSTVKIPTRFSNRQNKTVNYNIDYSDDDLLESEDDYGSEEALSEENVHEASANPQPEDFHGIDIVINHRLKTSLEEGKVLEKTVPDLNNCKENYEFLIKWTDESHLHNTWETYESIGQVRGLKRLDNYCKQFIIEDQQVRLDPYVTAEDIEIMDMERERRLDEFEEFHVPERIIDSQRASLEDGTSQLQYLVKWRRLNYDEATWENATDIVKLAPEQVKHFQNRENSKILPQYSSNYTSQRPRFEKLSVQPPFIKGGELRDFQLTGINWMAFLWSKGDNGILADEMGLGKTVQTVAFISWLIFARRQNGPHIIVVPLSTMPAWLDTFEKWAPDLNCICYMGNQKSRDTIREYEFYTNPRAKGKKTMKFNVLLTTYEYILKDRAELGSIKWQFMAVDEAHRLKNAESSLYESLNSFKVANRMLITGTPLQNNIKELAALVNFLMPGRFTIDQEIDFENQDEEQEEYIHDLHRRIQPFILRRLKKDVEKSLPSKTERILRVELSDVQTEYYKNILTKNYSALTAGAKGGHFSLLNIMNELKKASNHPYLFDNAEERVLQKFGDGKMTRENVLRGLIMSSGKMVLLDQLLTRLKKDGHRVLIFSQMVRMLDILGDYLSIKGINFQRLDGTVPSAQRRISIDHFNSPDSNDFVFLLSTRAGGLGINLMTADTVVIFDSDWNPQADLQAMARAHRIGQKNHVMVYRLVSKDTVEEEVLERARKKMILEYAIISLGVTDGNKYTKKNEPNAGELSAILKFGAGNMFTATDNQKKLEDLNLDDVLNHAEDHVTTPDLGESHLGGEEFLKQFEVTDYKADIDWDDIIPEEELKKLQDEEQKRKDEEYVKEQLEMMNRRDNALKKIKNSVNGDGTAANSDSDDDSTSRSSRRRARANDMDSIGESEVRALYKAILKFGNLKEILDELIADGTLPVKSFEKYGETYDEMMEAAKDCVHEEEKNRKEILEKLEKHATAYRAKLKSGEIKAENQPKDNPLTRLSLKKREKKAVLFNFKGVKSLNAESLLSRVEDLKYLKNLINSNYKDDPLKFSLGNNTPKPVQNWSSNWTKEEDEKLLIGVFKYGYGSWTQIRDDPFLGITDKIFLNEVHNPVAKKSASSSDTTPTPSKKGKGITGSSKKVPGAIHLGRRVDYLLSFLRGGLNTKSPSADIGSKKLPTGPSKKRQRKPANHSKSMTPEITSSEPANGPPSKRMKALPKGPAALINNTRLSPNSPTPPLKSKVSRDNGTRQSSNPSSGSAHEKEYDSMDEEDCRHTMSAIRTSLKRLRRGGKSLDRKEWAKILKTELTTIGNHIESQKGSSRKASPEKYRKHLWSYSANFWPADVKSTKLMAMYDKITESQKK
# Chain of Protein translocase subunit SecA (Escherichia coli (strain K12)) (P10408 whole entry): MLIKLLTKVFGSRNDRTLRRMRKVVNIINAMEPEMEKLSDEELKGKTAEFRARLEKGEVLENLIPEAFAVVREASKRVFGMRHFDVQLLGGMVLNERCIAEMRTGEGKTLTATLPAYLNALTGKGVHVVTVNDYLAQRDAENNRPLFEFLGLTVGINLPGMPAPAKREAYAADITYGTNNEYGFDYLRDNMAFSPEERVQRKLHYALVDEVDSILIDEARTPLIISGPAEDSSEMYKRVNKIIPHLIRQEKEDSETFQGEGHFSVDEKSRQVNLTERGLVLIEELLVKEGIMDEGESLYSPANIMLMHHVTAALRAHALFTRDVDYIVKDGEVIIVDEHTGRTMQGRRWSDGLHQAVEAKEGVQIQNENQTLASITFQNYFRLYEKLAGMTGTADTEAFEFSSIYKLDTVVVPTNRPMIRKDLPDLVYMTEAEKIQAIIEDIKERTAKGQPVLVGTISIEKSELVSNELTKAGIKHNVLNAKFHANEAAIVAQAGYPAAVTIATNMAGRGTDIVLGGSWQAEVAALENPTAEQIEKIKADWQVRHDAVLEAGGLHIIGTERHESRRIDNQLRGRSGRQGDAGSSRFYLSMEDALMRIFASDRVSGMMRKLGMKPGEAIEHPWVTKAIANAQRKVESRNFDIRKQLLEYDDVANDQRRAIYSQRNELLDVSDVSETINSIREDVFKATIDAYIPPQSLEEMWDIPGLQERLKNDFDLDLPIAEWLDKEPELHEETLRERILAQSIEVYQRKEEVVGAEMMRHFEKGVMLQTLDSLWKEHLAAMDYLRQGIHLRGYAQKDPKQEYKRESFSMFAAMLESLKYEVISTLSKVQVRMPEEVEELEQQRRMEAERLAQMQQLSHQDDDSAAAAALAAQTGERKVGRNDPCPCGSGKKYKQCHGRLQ
SMILES,Percent Effect [1],Percent Effect [2],Percent Effect [3],Percent Effect [4],Percent Effect [5],Percent Effect [6],Percent Effect [7],Percent Effect [8],Percent Effect [9],Percent Effect [10],Percent Effect [11]
COc1ccc(CC(=O)N2CCCCC2Cn2cccn2)cc1OC (stereo unspecified),-5.85%,7.89%,1.89%,0.458%,0.682%,-11.8%,6.81%,5.15%,0%,10.4%,-1.27%
COc1ccc(CNC(=O)C2(C#N)CCCC2)cc1,-1.97%,12.5%,-13.3%,-2.27%,3.6%,-2.65%,15.1%,-14.7%,4.21%,7.69%,95.5%
CCc1ccc(CN2CCC3(CC2)CC(N2CCN(C)CC2)CO3)cc1 (stereo unspecified),-9.52%,0%,7.52%,5.26%,-0.293%,-2.23%,11.6%,-0.446%,4.32%,5.13%,14%
Cn1cnc2c1C(COCC1CC1)CN(Cc1ccc3c(c1)OCO3)C2 (stereo unspecified),-5.21%,-2.7%,15%,-2.11%,-0.977%,-3.75%,0.0845%,12.3%,2.97%,-1.22%,-2.11%
Cc1nnc(CN2CCN(CCOc3ccccc3C#N)CC2)n1C,-5%,13.2%,-7.44%,8.94%,5.7%,1.44%,7.87%,5.78%,3.45%,16.1%,-3.26%
CN1C(=O)C[C@@H]2[C@@H]1CCN2C(=O)c1ccc[nH]1,-5.79%,-2.74%,1.46%,3.04%,-1.59%,-3.99%,10.7%,17.1%,1.04%,6.17%,0.233%
CCC(C)NC(=O)N1CCCn2cnc(CO)c2C1 (stereo unspecified),-0.731%,2.74%,1.02%,5.8%,0.198%,2%,4.54%,6.37%,6.25%,6.17%,1.09%
CCOc1ccccc1-c1noc(CN(C)Cc2cnn(C)c2)n1,1.46%,8.11%,-5.04%,7.46%,-2.12%,-4.76%,11.9%,4.5%,4.76%,9.76%,-1.75%
CCOc1cccc(C(C)NC(=O)N2CCC(C(N)=O)CC2)c1 (stereo unspecified),-2.51%,2.7%,-1.93%,5.06%,-1.93%,-0.952%,3.97%,14.3%,3.7%,9.76%,-1.95%
O=C1CC[C@H]2[C@H](CCN2C(=O)C2CCCO2)N1Cc1ccncc1 (stereo partly specified),-2.88%,22.7%,-8.21%,-5.26%,2.36%,-8.63%,14.1%,12.9%,1.06%,7.69%,-8.01%
Cc1nn(C)c(C)c1C1CCCN1Cc1cccc(C(=O)N(C)C)c1 (stereo unspecified),-2.08%,7.59%,-8.35%,3.65%,4.06%,0.76%,2.54%,-16.6%,4.43%,8.86%,0.0198%

# Source: ChEMBL document CHEMBL3988442, “University of Dundee, Small-Polar-MMV Screening Library” (2021)
